Source: PubChem BioAssay AID2661 (Broad Institute, 2010)
About 240 (0.075%) of roughly 320,000 compounds were called active. The full list was thinned out, with actives kept by preference. Unmarked numbers belong to inactive results.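 Rule for the calls: active = inhibition at or above 25%, using the most active replicate where run in duplicate; inactive = inhibition below 25%.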

target: Serine/threonine-protein kinase 33 (Homo sapiens) (UniProt Q9BYT3); assay: inhibitors of purified STK33 kinase, primary screen, biochemical, ADP-Glo luminescence, homogeneous, cell-free (AID 2661); conditions: purified STK33, MBP phosphorylation, at 10 µM, stronger effect = higher value
Sequence (Q9BYT3 whole entry, looked up): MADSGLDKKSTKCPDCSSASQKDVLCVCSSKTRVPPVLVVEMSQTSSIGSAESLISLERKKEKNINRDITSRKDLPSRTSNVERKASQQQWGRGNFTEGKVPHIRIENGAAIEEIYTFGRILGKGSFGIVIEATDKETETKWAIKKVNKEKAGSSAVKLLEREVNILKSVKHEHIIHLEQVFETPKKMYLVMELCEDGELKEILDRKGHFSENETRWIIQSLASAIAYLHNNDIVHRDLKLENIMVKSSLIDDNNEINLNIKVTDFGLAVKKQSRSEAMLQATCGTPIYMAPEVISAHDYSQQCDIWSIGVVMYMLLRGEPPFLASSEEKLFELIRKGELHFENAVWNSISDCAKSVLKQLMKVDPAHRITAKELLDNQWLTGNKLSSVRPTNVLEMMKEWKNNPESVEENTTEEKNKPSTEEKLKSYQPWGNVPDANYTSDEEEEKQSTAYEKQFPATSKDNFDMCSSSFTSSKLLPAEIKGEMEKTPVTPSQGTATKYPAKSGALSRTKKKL

Structure (SMILES) | inhibition
Cc1ccc2c(c1)NC(=O)[C@@]1(C)[C@@H](c3ccccc3)[C@H]3COc4ccc(Cl)cc4[C@@H]3N1C2=O | -0.222%
COc1ccc(C2=Nn3c(nnc3-c3ccccc3OC)SC2)cc1OC1CCCC1 | 0.928%
COc1cc(OC)cc(C(=O)NCC(=O)OCC(=O)NC(C)CCc2ccccc2)c1 (stereo not drawn) | -0.78%
CNC[C@@H]1Oc2c(NS(C)(=O)=O)cccc2C(=O)N([C@@H](C)CO)C[C@H]1C | -0.879%
C=CCC[C@@H](Cc1ccc(F)cc1)C(=O)O[C@H](CNC(=O)[C@H](CC=C)CC(=O)N(CCO)Cc1ccccc1)c1ccccc1 | -2.71%
COc1ccc(-c2nc3cnccn3c2NC2CCCCC2)cc1-c1cccc(Cl)c1 | 0.0525%
COc1cc(NC(=O)COC(=O)c2ccc([N+](=O)[O-])s2)cc(OC)c1OC | -0.723%
O=C1NC(Cc2ccc(O)cc2)c2nc3ccc(Cl)cc3c(=O)n2-c2ccccc21 (stereo not drawn) | -0.58%
COc1ccc(C(=O)O)cc1S(=O)(=O)NC1CCN(Cc2ccccc2)CC1 | -0.986%
C=CCC[C@H](Cc1ccc(F)cc1)C(=O)OC[C@@H](Cc1c[nH]c2ccccc12)NC(=O)[C@H](CC=C)CC(=O)N[C@H](CO)Cc1ccccc1 | -0.577%
CC1(C)CC[C@@]2(C(=O)O)C(C1)C1=CCC3[C@@]4(C)CC[C@H](O)C(C)(C)C4CC[C@@]3(C)[C@]1(C)C[C@H]2O (stereo partly drawn) | -0.618%
COc1ccc2[nH]c(C(=O)N/N=C/c3cc(OC)c(OC)c(OC)c3)cc2c1 | 2.65%
COc1cc(SC)ccc1C(=O)NNC(=O)C1COc2ccccc2O1 (stereo not drawn) | -1.07%
O=C1CC2(CCCC2)C(=O)N1CN1CCN(S(=O)(=O)c2ccc(F)cc2F)CC1 | 0.0533%
COc1ccc(CCNC(=O)COC(=O)c2cnc(Cl)c(Cl)c2)cc1 | 0.375%
Cc1ccsc1C(=O)NCCc1ccco1 | -0.976%
O=C(Cn1cnc2c(OCc3ccccc3)ncnc21)NCc1nc2ccccc2[nH]1 | 0.0433%
C[C@]12CC[C@H](O)CC1=CCC1C2CC[C@@]2(C)C1CC[C@@H]2NC(=O)CCC(=O)O (stereo partly drawn) | -0.89%
O=C(COC(=O)c1ccc2c(c1)OCCO2)NCc1ccccc1Cl | 0.627%
Cc1ccc(C(=O)Nc2ccccc2-c2ccccc2)cc1S(=O)(=O)Nc1ccccc1 | -1.82%
CCC(CO)Oc1cc(NC(=O)c2ccc(Cl)cc2)c2ncn(C(C)C)c2c1 (stereo not drawn) | -0.728%
Cc1ccc(NC(=O)c2ccc(Cl)nc2)cc1S(=O)(=O)N1CCOCC1 | -0.219%
COc1cc(S(=O)(=O)N2CCN(C(=O)C3CC3)CC2)ccc1NC(C)=O | 0.285%
COc1ccc2nc3n(c(=O)c2c1)-c1ccc(Cl)cc1C(=O)NC3Cc1ccccc1 (stereo not drawn) | 0.119%
COc1c(O)cc2oc(-c3ccc(O)c(O)c3)cc(=O)c2c1O | 44.2% (active)
C=CCC[C@@H](Cc1ccc(F)cc1)C(=O)OC[C@H](Cc1c[nH]c2ccccc12)NC(=O)[C@@H](CC=C)CC(=O)N(CCO)Cc1ccccc1 | -0.461%

Structure (SMILES) | inhibition
O=C1NC[C@@H](c2ccccc2)OC(=O)[C@H](Cc2ccc(F)cc2)CC/C=C/C[C@H]1CC(=O)N(CCO)Cc1ccccc1 | -2.42%
COc1ccc(N=Cc2c(O)[nH]c3ccccc23)cc1OC | 52.5% (active)
COc1cccc2sc3cc(NCC[C@@H]4CCCN4C)ccc3c(=O)c12 | 4.13%
COc1ccc(OC)c(NC(=O)COC(=O)Cc2ccsc2)c1 | 0.647%
O=C(Nc1cccc(S(=O)(=O)NC2=NCCC2)c1)c1ccc(F)cc1F | -1.19%
O=C(COC(=O)c1ccncc1)Nc1ccc2c(c1)OCO2 | 0.121%
O=C(C[C@H]1C/C=C\C[C@@H](NC(=O)OCC2c3ccccc3-c3ccccc32)C(=O)O[C@@H](c2ccccc2)CNC1=O)N[C@H](CO)Cc1ccccc1 | 0.211%
Cc1ccc(CNC(=O)COC(=O)C2CCC2)cc1 | -0.167%
CCCCCCSc1ccc([C@@H]2[C@H]3C(=O)N(CC)C(=O)[C@H]3[C@]3(C(=O)OC)CCCCN23)cc1 | 1.08%
Fc1ccc2cnc(-c3ccccc3)cc2c1 | -0.562%
COc1ccc(Br)cc1CN(C)C(=O)C1CC(=O)N(C2CCCC2)C1 (stereo not drawn) | -1.57%
CCN(C[C@H]1N[C@@](Cc2ccccc2)(C(=O)OC)[C@H]2C(=O)N(Cc3ccccc3)C(=O)[C@@H]12)C(=O)c1ccc(C)cc1 | -0.0719%
CC(C)n1cnc2c(NCc3ccccc3)cc(N[C@@H](CO)Cc3ccccc3)cc21 | 0.0472%
CN(Cc1ccc(F)cc1)C(=O)CN1C(=O)c2ccccc2S1(=O)=O | -1.27%
CN(CCc1ccccc1)C(=O)c1cccc(NC(=O)Cc2ccc([N+](=O)[O-])cc2)c1 | 0.236%
O=C(COC(=O)c1cc(S(=O)(=O)N2CCOCC2)ccc1F)NC1CC1 | -1.08%
Cn1cncc1C#Cc1c(-c2ccsc2)sc2ccccc12 | 0.202%
NS(=O)(=O)c1ccc(CNC(=S)NC(=O)c2ccco2)cc1 | -0.0738%
Cc1cc(NC(=O)CSc2ncc(C(F)(F)F)cc2Cl)no1 | -0.4%
Cc1csc(=O)n1CC(=O)Nc1ccc(S(C)(=O)=O)cc1 | -0.384%
O=C(COc1ccc(Br)cc1F)NCC1(N2CCCCC2)CCCCC1 | -1.07%
CCOc1cc(/C=C2\SC(N3CCCCC3)=NC2=O)ccc1O | 8.65%
COc1cccc(NC(=O)COc2cccnc2[N+](=O)[O-])c1 | -0.0978%
O=C(Nc1ccccc1-c1ccccc1)c1cccs1 | 4.17%
OCCCNc1nccc(-c2cc(Nc3cccc(Cl)c3)ncn2)n1 | 5.41%
Cc1ccc(S(=O)(=O)Nc2ccc(F)c(S(=O)(=O)N3CCOCC3)c2)cc1 | -2.74%

Structure (SMILES) | inhibition
Cc1ccc(NC(=O)Cn2cnc3c(OCc4ccccc4)ncnc32)cc1C | -0.221%
Cc1occc1C(=O)Nc1cccc(S(=O)(=O)N2CCOCC2)c1 | -0.0898%
COc1ccc(S(=O)(=O)N2CCN(CC(=O)N3CCOCC3)CC2)cc1OC | -0.603%
COc1ccc(S(=O)(=O)N2CCN(c3cnccn3)CC2)cc1 | 0.373%
COc1ccc(-c2c(C#Cc3ccsc3)c3cc(-c4ccc(CN5CCOCC5)cc4)ccc3n2C)cc1 | -0.0231%
O=C1N=C(N2CCCC2)S/C1=C\c1cccc(Br)c1 | -0.704%
O=C(CNC(=O)c1n[nH]c2ccccc12)Nc1cc(Cl)ccc1Cl | 1.57%
O=C(Nc1ccccc1-c1nc2ccccc2[nH]c1=O)c1cccs1 | 71.9% (active)
CC1CCCCC1NC(=O)Cn1cnc2c1c(=O)n(C)c(=O)n2C (stereo not drawn) | 1.66%
CCN(CC(=O)NCc1ccc(F)cc1)S(=O)(=O)c1ccc(Cl)s1 | 0.0366%
C[C@H]1COC(=O)[C@H](CC(=O)OC(C)(C)C)C/C=C\C[C@@H](CC(=O)N[C@H](CO)Cc2ccccc2)C(=O)N1 | 0.871%
COc1cc(OC)cc(-c2cc3ccc(F)cc3cn2)c1 | 1.46%
CCOC(=O)C1CCN(C(=O)CN2C(=O)NC(C)(c3ccc4cc(OC)ccc4c3)C2=O)CC1 (stereo not drawn) | -0.656%
CCN(C(=O)CSc1cccc[n+]1[O-])c1ccccc1 | -2.46%
Cc1ccc(S(=O)(=O)N2[C@@H](c3ccc(Br)cc3)C(C(=O)O)=C[C@H]2CC2CCCC2)cc1 | -2.01%
O=C(N=C1SC2CS(=O)(=O)CC2N1c1ccccc1)c1ccccc1 (stereo not drawn) | 0.811%
COc1ccccc1N(CC(=O)Nc1ccc(C)cc1Cl)S(=O)(=O)c1cccs1 | -0.284%
COc1ccc(C(=O)COC(=O)c2c(C)noc2C)cc1Cl | 0.472%
Cc1csc2nc(COC(=O)c3cccc(N(C)C)c3)cc(=O)n12 | 0.859%
O=S(=O)(Nc1ncnc2sccc12)c1cccc(F)c1 | -0.694%
Cc1onc(-c2c(F)cccc2Cl)c1C(=O)OCC(=O)N1C(C)CCCC1C (stereo not drawn) | -0.377%
Cc1ccc(C(=O)Nc2ccc3c(c2)OCCO3)cc1S(=O)(=O)N1CCOCC1 | -0.304%
COc1ccc(C(=O)COC(=O)C(O)c2ccccc2)c(OC)c1 (stereo not drawn) | -0.118%
O=C(COC(=O)CSc1ccccc1)Nc1ccc(F)cc1F | -1.54%
O=C1N=C(N2CCc3ccccc3C2)S/C1=C\c1ccc(O)cc1 | 11%
O=C(CN1C(=O)NC2(CCCCCCC2)C1=O)NCc1ccc(F)cc1 | 0.305%
